Test results from PubChem BioAssay (NCI).
This is part of a sample that, as a whole, favours compounds with a hit. Of some 83,000 tested, about 20% had one in any assay.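 Interpretation: 100, growth as untreated; towards 0, rising growth inhibition; 0, no net growth; 0 to -100, cell death. Compounds scoring below 10 were considered active.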 A number with no mark means an inactive call. Active and inactive are the calls of the source.

What follows are compounds tested on SN12C renal (assay: NCI-60 one-dose screen, 48 h (100 = growth as untreated, 0 = no growth, -100 = all killed)). Settings: 10 µM unless noted.
For `CC(C)OC1=C(Cl)C(=O)c2ccccc2C1=O`, the growth was 90.5%. `CS(=O)(=O)Nc1cccc(C(=O)NCc2ccc(N3CCOCC3)cc2)c1` showed a growth of 107%. `COc1ccc(S(=O)(=O)ON=C2C=C(C)C(=O)C(C)=C2)cc1` was tested, and the growth was 113%. `CCOC(=O)c1c(Cl)c2c(n1Cc1cc(OC)cc(OC)c1)-c1oncc1CCC2` showed a growth of 38.9%. `NC(=S)N/N=C1\c2ccccc2-c2c(F)c(F)c(F)c(F)c21` gave a growth of 70.6%. Compound `COCCOC1=C(Cl)C(=O)c2ccccc2C1=O` has a growth of 33.4%. `O=C1C(OCCOc2ccccc2)=C(OCCOc2ccccc2)C(=O)c2ccccc21` was tested, and the growth was 51.8%. `COc1cc(/C=C/C(=O)CC(=O)/C=C/c2cc(Br)c(OC)c(OC)c2)cc(Br)c1OC` gave a growth of 96.6%. With `CCN1CCN(c2ccc(Nc3ncc4ccc5ncn(C(C)C)c5c4n3)nc2)CC1` the growth was 4.25% (active). `O=c1onc(-c2ccccc2)c2ccccc12` gave a growth of 101%. `COc1ccc(-c2nn(-c3ccc(NC(=O)c4ccc(Cl)c(Cl)c4)cc3)cc2-c2ccncc2)cc1Cl` was tested, and the growth was 80.5%. Compound `COc1cccc(OC)c1OC(=O)c1ccccc1` has a growth of 91.2%. For `C=C[C@H]1C[C@@H]2C[C@@H]3[C@H]4C/C=C\C(=O)NCCCC5NC(=O)C(=C(O)/C=C/[C@@H]4CC(=O)[C@H]3[C@@H]2[C@H]1C)C5=O` (some centres undefined), the growth was -60.7% (active). `C=C1CC[C@@H]2[C@@](C)(CCC[C@]2(C)C(=O)O)[C@@H]1CC[C@H](CO)CCO` was tested, and the growth was 103%.
